From PubChem BioAssay (NCATS)
Results filed as inconclusive are left out. Where a call stands in place of a potency, no number is given. Active and inactive are the calls of the source. Calls come from the whole dose curve.

Assay: Validation screen for inhibitors of Lassa infection (AID 463096)
Details: Lassa virus infection, cell-based; series mostly up to 46.1 µM
Potency is the fitted concentration of half-maximal effect.

Q: With `C[N+]1(C)CCOC(O)(c2ccc(-c3ccc(C4(O)C[N+](C)(C)CCO4)cc3)cc2)C1` (centres undefined) as the compound, how does the Potency read?
A: inactive

Q: Which Potency does the source give for `COc1ccc2[nH]cc(CCN)c2c1` here?
A: inactive

Q: With `NC(CCCCCP(=O)(O)O)C(=O)O` (centres undefined) as the compound, how does the Potency read?
A: inactive

Q: For `CC(C)NP(=O)(NC(C)C)OP(=O)(NC(C)C)NC(C)C`, which Potency is on record?
A: inactive

Q: For `C[C@]12Cc3cn4c(nc3C=C1CCC1C2CC[C@@]2(C)[C@H]1CC[C@@]2(O)C#N)nc1ccccc14` (some centres undefined), which Potency is on record?
A: inactive

Q: For `CCCN1CC[C@@H]2c3cc(O)ccc3CC[C@@H]21`, which Potency is on record?
A: inactive

Q: With `NCCCP(=O)(O)O` as the compound, how does the Potency read?
A: inactive

Q: Which Potency does the source give for `C[N+](C)(C)CCOC(=O)CBr` here?
A: inactive

Q: For `C=CCN1C[C@@H](C)N([C@H](c2ccc(C(=O)N(CC)CC)cc2)c2cccc(OC)c2)C[C@@H]1C`, which Potency is on record?
A: inactive

Q: For `Cc1o[nH]c(=O)c1CC(N)C(=O)O` (centres undefined), which Potency is on record?
A: inactive

Q: With `C[N+](C)(C)CC#CCN1CCCC1=O` as the compound, how does the Potency read?
A: inactive

Q: With `NC(C(=O)O)c1cc(=O)[nH]o1` (centres undefined) as the compound, how does the Potency read?
A: inactive

Q: With `O=C(O)c1cc[c]([Hg][Cl])cc1` as the compound, how does the Potency read?
A: inactive

Q: For `C[Se]C[C@H](N)C(=O)O`, which Potency is on record?
A: inactive

Q: For `CO[C@H]1CC=C2CCN3CCC4=C(CC(=O)OC4)[C@]23C1`, which Potency is on record?
A: inactive

Q: With `COc1ccc(CNC(=O)/C=C/c2ccc3[nH]cc(CCN(C)C)c3c2)cc1` as the compound, how does the Potency read?
A: inactive

Q: Which Potency does the source give for `COc1ccc(OC)c(C(O)C(C)N)c1` (centres undefined) here?
A: inactive

Q: With `CC12NC(Cc3ccccc31)c1ccccc12` (centres undefined) as the compound, how does the Potency read?
A: inactive

Q: For `NC(=O)c1ccc(OCC(O)CN2CC=C(c3ccc(F)cc3)CC2)cc1` (centres undefined), which Potency is on record?
A: inactive

Q: For `C=CCN1CC[C@]23c4c5ccc(O)c4O[C@H]2/C(=N/NC(=O)c2ccccc2)CC[C@@]3(O)[C@H]1C5`, which Potency is on record?
A: inactive

Q: For `CC(=O)NBr`, which Potency is on record?
A: inactive

Q: Which Potency does the source give for `CN1CCc2cccc(Cl)c2CC1` here?
A: inactive

Q: Which Potency does the source give for `CN(C(=O)Cc1ccc(Cl)c(Cl)c1)C(CN1CCCC1)c1cccc(OCC(=O)O)c1` (centres undefined) here?
A: inactive

Q: With `C[C@@H]1O[C@H](C[N+](C)(C)C)CS1` as the compound, how does the Potency read?
A: inactive

Q: With `CCCN(CCC)C1CCc2cccc(O)c2C1` (centres undefined) as the compound, how does the Potency read?
A: inactive

Q: Which Potency does the source give for `C[C@H](Cc1ccc2c(c1)OC(C(=O)O)(C(=O)O)O2)NC[C@H](O)c1cccc(Cl)c1` here?
A: inactive

Q: For `CC(Cc1ccc(OCC(=O)O)cc1)NCC(O)c1cccc(Cl)c1` (centres undefined), which Potency is on record?
A: inactive

Q: For `NCCc1ccc(S(=O)(=O)F)cc1`, which Potency is on record?
A: inactive

Q: For `Clc1ccc(N2CC3CCC(C2)N3)nn1`, which Potency is on record?
A: inactive

Q: With `NC(=O)c1cc(N2CC2)c([N+](=O)[O-])cc1[N+](=O)[O-]` as the compound, how does the Potency read?
A: inactive

Q: For `O=S1(=O)N(CCN2CC=C(c3c[nH]c4cc(F)ccc34)CC2)c2cccc3c2N1CCC3`, which Potency is on record?
A: inactive

Q: With `NC(Cc1ccc(N(CCCl)CCCl)cc1)C(=O)O` (centres undefined) as the compound, how does the Potency read?
A: 8.91 µM (active)

Q: For `N[C@@H](CCl)C(=O)O`, which Potency is on record?
A: inactive

Q: For `NC(N)=NOCC[C@H](N)C(=O)O`, which Potency is on record?
A: inactive
